± gives the standard deviation of the averaged measurements.
What follows are compounds tested on HCI01 (cells of a triple-negative basal-like breast cancer xenograft) (assay: cell viability (% of vehicle); higher = less cytotoxic). Details: 10 µM; 72 h.
`C=CC[C@@H]1/C=C(\C)C[C@H](C)C[C@H](OC)[C@H]2O[C@@](O)(C(=O)C(=O)N3CCCC[C@H]3C(=O)O[C@H](/C(C)=C/[C@@H]3CC[C@@H](O)[C@H](OC)C3)[C@H](C)[C@@H](O)CC1=O)[C@H](C)C[C@@H]2OC` [Tacrolimus (FK506)] showed a cell viability of 55.9 ± 45.
With `O=C1CCC(N2C(=O)c3ccccc3C2=O)C(=O)N1` (configuration not stated) [Thalidomide] the cell viability was 144 ± 7.8.
With `COc1cc2nc(N3CCN(C(=O)c4ccco4)CC3)nc(N)c2cc1OC.Cl` [Prazosin HCl] the cell viability was 152 ± 2.9.
In the case of `Oc1ccc(OC2CCCCO2)cc1` (configuration not stated) [Deoxyarbutin], the cell viability is reported as 103 ± 22.
Compound `COc1ccccc1N1CCN(CCCNc2cc(=O)n(C)c(=O)n2C)CC1.Cl` [Urapidil HCl] has a cell viability of 96.7 ± 8.1.
`O=C(O)CCC(=O)O.O=C(OC1CN2CCC1CC2)N1CCc2ccccc2C1c1ccccc1` (configuration not stated) [Solifenacin succinate] was tested, and the cell viability was 90.4 ± 10.
`COc1ccc(O)cc1` [Mequinol] showed a cell viability of 91 ± 10.
With `CCC(CO)NCCNC(CC)CO.Cl.Cl` (configuration not stated) [Ethambutol HCl] the cell viability was 98.6 ± 2.4.
In the case of `CC(NC(=O)C(O)C(C)C)C(=O)NC1C(=O)N(C)CCc2ccccc21` (configuration not stated), the cell viability is reported as 144 ± 28.
`CC12CCC3c4ccc(OC(=O)c5ccccc5)cc4CCC3C1CCC2O` (configuration not stated) [Estradiol Benzoate] gave a cell viability of 123.5 ± 0.41.
Compound `CC(CN1CC(=O)NC(=O)C1)N1CC(=O)NC(=O)C1.Cl` (configuration not stated) [Dexrazoxane HCl (ICRF-187, ADR-529)] has a cell viability of 64.8 ± 50.
In the case of `CCC1OC(=O)C(C)C(OC2CC(C)(OC)C(O)C(C)O2)C(C)C(OC2OC(C)CC(N(C)C)C2O)C(C)(O)CC(C)C2NC(COCCOC)OC(C2C)C1(C)O` (configuration not stated) [Dirithromycin], the cell viability is reported as 143 ± 72.
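Also: PDX cells carrying CMV promoter-driven luciferase, viability read as total photon flux per second by IVIS imaging following D-luciferin, vehicle control 0.1% DMSO.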
